# Measured values from PubChem BioAssay (NCI).
# The panel holds about 83,000 compounds, 20% with a hit somewhere; the sample as a whole holds those more often.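 The endpoint reported here, percent growth, reads 100 for growth as untreated, 0 for no net growth and -100 for all cells dead.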 Values without a mark were called inactive. The source made the active and inactive calls. The calls were made as follows: active = growth percent below 10; inactive = the rest.
# System: NCI-H460 lung
# Experiment: NCI-60 one-dose screen, 48 h (100 = growth as untreated, 0 = no growth, -100 = all killed)
# Settings: 10 µM unless noted
row,Compound,growth
1,COC(=O)[C@@H](Cc1c[nH]c2ccccc12)NC(=O)/C=C/c1ccccc1,9.94% (active)
2,NNc1ccc(S(N)(=O)=O)cc1,107%
3,COc1ccc(-c2ccc(-c3ccc(C(=N)N)s3)s2)cc1,-64.2% (active)
4,O=P(O)(O)C(O)(Cc1cccnc1)P(=O)(O)O,111%
5,O=C1OC(/C=C/c2ccccc2)=NC/1=C/c1ccccc1[N+](=O)[O-],103%
6,N/C(=N\O)c1ncc(-c2ccc(C(F)(F)F)cc2)c(NC2CCCCCC2)n1,-64.8% [100 µM] (active)
7,Cc1cc(Nc2c3ccccc3nc3ccccc23)ccc1NS(C)(=O)=O,14.4%
8,COC(=O)[C@H](Cc1cn(C)cn1)NC(=O)[C@H](CC(C)C)NC(=O)Nc1cc(C(F)(F)F)cc(C(F)(F)F)c1,-59.8% [100 µM] (active)
9,N=C(N)c1ccc(-c2ccc(-c3cccs3)s2)cc1F,-57.4% (active)
10,O=C(Nc1cccc(Cl)c1)Nc1ccccc1Cl,86%
11,CCCCCCCCCCCCCC,108%
12,Cc1nn(-c2ccccc2)c2nc3c(nc12)C1=NCCN1C(c1ccc(Cl)cc1)N3 (stereo not drawn),82.9%
13,COc1cc(OC)c(C(=O)/C=C/c2cccc(OC(C)=O)c2)cc1CC=C(C)C,89.4%
14,C[N+](C)(C)CCCCCCCCCC[N+](C)(C)C,98.2%
15,Cc1cc2nc(CN)[nH]c2cc1C,103%
16,CC(=O)C1CCC2C3CC(C)=C4CC(O)CCC4(C)C3CCC12C (stereo not drawn),109%
17,N=C(N)c1ccc(-c2ccc(-c3ccco3)o2)cc1F,0.478% (active)
18,N#Cc1ccc(-c2ccc(-c3cccs3)o2)cc1F,88.1%
19,O=C(Nc1cccc(-n2ccc3c(NC(=O)c4ccccc4)nccc32)c1)c1ccc(Cl)c(Cl)c1,-67.8% (active)

row,Compound,growth
1,COc1ccc2nc3ccccc3c(NCc3ccc(C)cc3)c2c1,10%
2,COc1cc(OC)cc(-c2ccc(-c3ccc(C(=N)N)s3)s2)c1,-71.6% (active)
3,COc1ccc(-c2cc(-c3cc4ccccc4oc3=O)n(-c3ccccc3)n2)cc1,95.3%
4,O=C1c2cccc3cccc(c23)C(=O)N1CCCCCCCCCCN1C(=O)c2cccc3cccc(c23)C1=O,102%
5,O=C(CCCN1CCC(O)(c2ccc(Br)cc2)CC1)c1ccc(F)cc1,76.8%
6,O=C(c1ccc(OCCN2CCCCC2)cc1)c1c(-c2ccc(O)cc2)sc2cc(O)ccc12,93.5%
7,CCCCCc1c(C)[nH]c(/C=C2\N=C(c3ccc[nH]3)C=C2Oc2ccc(OC)cc2)c1C,-46.1% [100 µM] (active)
8,ClCCn1cnc2c(SCc3ccccc3Cl)ncnc21,2.49% (active)
9,O=C(N/N=C/c1ccc([N+](=O)[O-])o1)c1ccc(O)cc1,18.8%
10,CCS(=O)(=O)Nc1cccc(Nc2c3cccc(C)c3nc3c(C)cccc23)c1OC,3.23% (active)
11,CCN(C(=O)CCl)C(C)(C)C(SSSC(c1ccc(Cl)cc1)C(C)(C)N(CC)C(=O)CCl)c1ccc(Cl)cc1 (stereo not drawn),81.1%
12,CCOC(=O)C(CCCCC(NC(C)=O)(C(=O)OCC)C(=O)OCC)(NC(C)=O)C(=O)OCC,103%
13,COc1ccc(-n2nc(C(=O)Nc3ccc(F)cc3)nc2-c2cc(OC)c(OC)c(OC)c2)cc1,98.4%
14,ClC1=NC(Cl)C(Cl)=N/C1=N\c1ncn[nH]1 (stereo not drawn),73.3%
15,COc1cc2c(cc1OC)-c1cc(OC)c(OC)cc1C(CN(C)C)C2 (stereo not drawn),67.7% [100 µM]
16,Oc1ccc(-c2nnc3c4[nH]ccc4ncn23)cc1,90.1%
17,COc1ccc(/C=N/NC(N)=S)c(OC)n1,106%
18,CC(C)(C)c1cc(C[P+](c2ccccc2)(c2ccccc2)c2ccccc2)cc(C(C)(C)C)c1O,3.54% (active)
19,FC(F)(F)c1cc(-c2nnc3n2N=C(Cl)CS3)cc(C(F)(F)F)c1,107%
